High-throughput results as filed in PubChem.
Vaccinia Venus = qHTS for Stage-Specific Inhibitors of Vaccinia Orthopoxvirus: Venus Reporter Primary qHTS; 0.46% of 330,000 active; Potency, µM (highest dose often 36.5 µM), actives largely listed as inhibitors; Vaccinia virus Venus reporter expression, fluorescence; calls by dose curve; tested in A549 cells; also: nearly all actives have a fitted effect of over 30% in size
HCV inhibitor = qHTS Assay for Inhibitors of Hepatitis C Virus (HCV) | Huh7.5.1 HCVcc-Cre infection, luciferase reporter, 44 h | 3.4% of 340,000 active | Potency, µM (top dose mostly 41.8 µM), actives largely listed as inhibitors; active = well fitted inhibition curve with a large enough effect; inconclusive = small, poorly fitted or top-dose-only effect, or another doubt; inactive = no such curve, though single readings can be large or run the other way
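Infectious HCV cell culture screen: compound-treated cells (1,000/well, pre-plated 4 h) are infected with HCVcc-Cre at roughly 0.5 moi and grown 44 h. Infection is quantified by luciferase signal after 15 min substrate incubation at room temperature.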
VACV mCherry inh = qHTS for Stage-Specific Inhibitors of Vaccinia Orthopoxvirus: mCherry Reporter Primary qHTS; Vaccinia virus mCherry reporter infection, fluorescence; Potency, µM (titrated, usually from 36.5 µM), most hits filed as inhibitors; 0.63% of 310,000 active; calls by dose curve; tested in A549 cells; also: nearly all actives have a fitted effect of over 35% in size
A number is an active result; 0 = inactive; ? = inconclusive; - = no result given; ! = not active in a repeat; [ ] = dose if it differs, or a comment. Sampled rows, rich in hits. Any-hit rate of the full collection: about 3.3%.

SMILES | Vaccinia Venus | HCV inhibitor | VACV mCherry inh
CC1CC(N(C(=O)c2ccc(Cl)cc2)c2ccccc2)c2ccccc2N1C(=O)c1ccco1 (stereo not given) | ? | 10µM | -
CC(C)(C)C1CCc2c(sc(NC(=O)c3ccco3)c2C(N)=O)C1 (stereo not given) | 0 | 0 | 0
CC(C)N1CCc2c(sc(NC(=O)c3ccc(S(=O)(=O)N(C)C4CCCCC4)cc3)c2C(N)=O)C1 | 0 | - | 0
Cn1c(=O)c2cc(S(=O)(=O)Nc3cc(C(=O)O)cc(C(=O)O)c3)ccc2n(C)c1=O | - | 0 | -
COc1ccc(CCNC(=O)CCn2c(SCC(=O)N3CCCC3)nc3ccccc3c2=O)cc1OC | - | 0 | -
O=C(Nc1ccccc1)O[C@@H]1C[C@H]2CCC(=O)N3CC[C@@H](C1)[C@@H]23 | 0 | - | 0
Cc1cc(Cl)c(S(=O)(=O)N2CCN(c3ccccn3)CC2)cc1OCC(=O)NC1CCCCC1 | - | 10µM | -
CC(C)(C)OC(=O)N1CCCC(C(=O)Nc2cccc(C(=O)N3CCOCC3)c2)C1 (stereo not given) | 0 | ? | 0
NC(=O)CC(NC(=O)c1ccccc1)c1ccc(N2CCN(c3ccc(F)cc3)CC2)c([N+](=O)[O-])c1 (stereo not given) | ? | 11µM | 0
COC(=O)c1ccc(C(=O)Nc2ccc(F)cc2)cc1 | 0 | 7.08µM | 0
CC(=O)N1CCc2cc(S(=O)(=O)Nc3ccc(C)cc3)ccc21 | 0 | 0 | 0
Cc1cc(C)c(NC(=O)c2cc(S(=O)(=O)N3CCN(c4ccccc4F)CC3)ccc2F)c(C)c1 | 0 | - | 0
Cc1cccc(N(Cc2cc(=O)[nH]c3ccccc23)C(=O)CCl)c1 | 12.6µM | ? | ?
COCCNC(=S)N(CCc1c(C)[nH]c2ccc(F)cc12)Cc1ccc(C)cc1 | 0 | 14µM | 0
O=C(Nc1cc([N+](=O)[O-])ccc1O)c1ccc2c(c1)C(=O)N(Cc1ccco1)C2=O | 0 | 0 | 0
Cc1ccc(-n2c(SCc3cn4ccsc4n3)nc3ccccc3c2=O)cc1 | ? | 10µM | 0[1.46 µM]
CC(C(=O)OCC(=O)Nc1ccc(S(N)(=O)=O)cc1)N1C(=O)c2ccccc2C1=O (stereo not given) | 0 | 0 | 0
COc1ccc(/C=N/Nc2nc(-c3cccnc3)nc3ccccc23)cc1OC | 0 | 0 | 0
O=C(NCc1cccnc1)C1CCN(Cc2cc3ccccc3n2Cc2cccc(Cl)c2)CC1 | 0 | - | 0
CCCCc1ccc(NC(=O)CSC2=NN3CCCC(=O)N=C3S2)cc1 | 0 | 11µM | 0
O=C(Nc1ccccc1)C1=C[C@H](c2ccccc2)C[C@H](OCc2ccc(CO)cc2)O1 | 0 | 0[8.37 µM] | 0
O=C(NCCC(=O)N1CCN(c2ccccn2)CC1)c1ccc(Br)cc1 | 0 | 0 | 0
COc1cccc(-c2nc(-c3ccc4c(c3)NC(=O)CO4)cs2)c1 | 0 | 14µM | 0
CC(C)(O)[C@H](O)Cc1cc2ccc(=O)oc2cc1O[C@@H]1O[C@H](CO)[C@@H](O)[C@H](O)[C@H]1O | 0 | 0 | 0
CCN(CC)C(c1ccc(F)cc1)c1nnnn1C1CCCCC1 (stereo not given) | - | 0 | -
SMILES | Vaccinia Venus | HCV inhibitor | VACV mCherry inh
COCOCCn1cc(CN2CCS(=O)(=O)N(Cc3ccc(-c4ccc(OC)c(OC)c4)cc3)C(CC(C)C)C2=O)nn1 (stereo not given) | 0 | - | 0
CNCc1nc(-c2ccc[nH]2)c2cc(Cl)ccc2n1 | 0 | - | 0
Oc1ccc(C[C@H]2CN([C@@H](Cc3ccccc3)CN3CCCC3CN3C(=S)NC[C@@H]3Cc3ccccc3)C(=S)N2CC2CCCCC2)cc1 (stereo not given in full) | 0 | - | 0
CCOc1ccccc1NC(=O)COc1coc(CN2CCc3ccccc3C2)cc1=O | 0 | ? | 0
C(=N/n1c2ccccc2c2ccccc21)/c1ccco1 | ? | 8.9µM | -
Cc1ccc(C)c(Oc2cc(NC(=O)CCCn3nc(C)c([N+](=O)[O-])c3C)cc([N+](=O)[O-])c2)c1 | ? | 13µM | ?
CC1(C)O[C@@H]2[C@H](O1)[C@@H](COS(=O)(=O)O)O[C@H]2n1cc(Br)c(=O)[nH]c1=O | 0 | 0 | 0
COC(=O)c1ccc(NCc2c(O)ccc(O)c2Br)cc1Cl | 0 | 11.2µM | 0
CCCCNC(=O)C(c1ccc(-c2ccccc2)cc1)N(CCN1CCOCC1)C(=O)CCCCCN1C(=O)NC(c2ccc([N+](=O)[O-])cc2)C(C(=O)OCc2ccccc2)=C1C (stereo not given) | - | 0[8.37 µM] | -
Cc1ccc(C(c2nnnn2CC2CCCO2)N2CCN(c3cccc(C)c3C)CC2)cc1 (stereo not given) | ? | 11µM! | -
Cc1cn2c(-c3ccc(Cl)cc3)nnc2s1 | 0 | 10µM | 0
O=C(OC1Cc2c(O)cc(O)cc2OC1c1cc(O)c(O)c(O)c1)c1cc(O)c(O)c(O)c1 (stereo not given) | 0 | - | 0
Cc1cc2ccc(Cl)nc2nc1C | 0 | - | 0
COc1ccc(/C=N/Nc2snc(SC)c2C#N)cc1OC | 0 | ? | -
Cc1ccc(N(CC(=O)NCCSc2ccccc2)S(=O)(=O)c2ccc(F)cc2)cc1 | 0 | - | 0
CC(C)c1ccc(/C=N/NC(=O)c2ccccn2)cc1 | 0 | 0 | 0
CCn1c(=O)c(C(=O)Nc2ncccc2C)c(O)c2ccccc21 | 0 | 10µM | 0
Cc1ccc(-c2c(CN3CCN(c4cccc(C)c4)C(C)C3)csc2C)cc1 (stereo not given) | 0 | - | 0
O=Cc1cc2c3c(c1)CCCN3CCC2 | 0 | - | 0
Cc1cc(C)nc(/N=C(\N)Nc2ccc(OCc3ccccc3)cc2)n1 | ? | 10µM | ?
Cc1ccc(/C=N/NC(=O)c2nnn(-c3nonc3N)c2CSc2ccc(Cl)cc2)o1 | - | 0 | -
N#Cc1c[nH]n2c(NC3CCCC3)c(-c3cccc(Br)c3)nc12 | 0 | - | 0
CC(=O)Nc1ccc(S(=O)(=O)NCC(=O)OCC(=O)c2cc(C)n(-c3ccc4c(c3)OCO4)c2C)cc1 | 0 | 0 | 0
Cc1ccc(NC2CCCN(C(=O)c3cccc(-c4ncc[nH]4)c3)C2)cc1C (stereo not given) | - | 0 | -
COc1cccc2c1C(=O)c1c(O)c3c(c(O)c1C2=O)C[C@@](O)(C(=O)CO)C[C@@H]3OC1CC(N)C(O)C(C)O1 (stereo not given in full) | 0 | 1µM | 0
SMILES | Vaccinia Venus | HCV inhibitor | VACV mCherry inh
CCOc1ccccc1C(=O)Nc1nncs1 | 0 | ? | ?
COC(=O)c1sccc1NC(=O)c1c(F)c(F)c(F)c(F)c1F | 0[7.34 µM] | 12.6µM | 0[7.34 µM]
CCCN(CC(=O)Nc1ccccc1OC)C(=O)c1ccc2c(c1)NC(=O)C(C)S2 (stereo not given) | - | 0 | -
Cc1cccc(Nc2cc(C)nc3ccccc23)c1 | 0 | ? | 0
CN(C)c1ccc(/C=C/c2ccnc3c(Cl)ccc(Cl)c23)cc1 | 0 | - | ?
CC(C)CC(=O)N/C(N)=N/c1nc2ccccc2o1 | 0 | 0 | 0
CCCCCCCCCCOC(=O)Cn1c(COc2ccc(Cl)cc2)[n+](C)c2ccccc21 | 10µM | ? | ?
C=CCn1c2ccccc2c2nnc(SCC(=O)Nc3cc(C)on3)nc21 | 0 | ? | -
CC(C)[C@H](NC(=O)N1c2ccccc2NC(=O)[C@@H]1C(C)C)C(=O)N1CCC(C(=O)O)CC1 | 0 | 32µM | 0
COc1ccc(C(C(=O)NC2CCCC2)N(C(=O)CNC(=O)c2ccco2)c2cccnc2)cc1 (stereo not given) | 0 | 0 | 0
COc1ccc2ccccc2c1C1NC(=O)c2ccccc2N1 (stereo not given) | 5.62µM | 0 | ?
NC(=O)COC(=O)c1ccccc1OCC(=O)Nc1ccc(Br)cc1 | 0 | - | 0
CCCC(=O)N(Cc1cc(=O)[nH]c2ccccc12)c1cccc(C)c1 | 0 | 0 | 0
Cc1nc2ccccn2c1C(=O)N/N=C/c1cc(C)n(-c2ccc(Br)cc2)c1C | - | 4µM | -
CN(C)S(=O)(=O)c1cccc(NC(=O)CSc2ncnc3ccccc23)c1 | ? | 7.94µM | ?
COc1ccc(-c2csc(Nc3ccc(S(N)(=O)=O)cc3)n2)cc1 | - | 5µM | -
